# Measurements reported in PubChem BioAssay.
# Values without a mark were called inactive. The source made the active and inactive calls. Cut-off read from the data, not from the text of the source: active = inhibition above about 25%; inactive = the rest.
# Assay: VP16 transactivation inhibitors, counter-screen for SRC1 inhibitor project, cell-based, luminescence, high throughput (AID 588824)
# Conditions: cell-based VP16 transactivation luciferase luminescence; at 3.6 µM; stronger effect = higher value
row,Compound,inhibition
1,O=C(/C(=C/c1ccc(Cl)cc1)c1nc2ccccc2[nH]1)c1cccs1,49.5% (active)
2,Cc1ccc(S(=O)(=O)N2[C@@H](c3ccc(C(C)(C)C)cc3)C(C(=O)O)=CC[C@H]2c2ccc(Cl)cc2)cc1,19.6%
3,CC1CCN(Cc2c(C(=O)N/N=C/c3ccccc3O)nnn2-c2nonc2N)CC1,56.8% (active)
4,Cn1c(=O)c2c(nc(Oc3ccc4ccccc4c3)n2C)n(C)c1=O,34.7% (active)
5,O=C(Nc1nc(-c2ccc3ccccc3c2)cs1)C1CCN(S(=O)(=O)c2cccs2)CC1,33.2% (active)
6,CCOc1ccc(-n2c(C)c(C(C)=O)c3cc(OC(C)=O)ccc32)cc1,47.6% (active)
7,Fc1ccc(NC(=S)NNc2ncc(C(F)(F)F)cc2Cl)c(F)c1,29.1% (active)
8,Nc1nc(CCl)nc(Nc2cccc3ccccc23)n1,18.8%
9,Cc1cc(C)nc(SCC(=O)Nc2ccnc3ccccc23)n1,31.7% (active)
10,COc1ccc(-c2cn[nH]c2N)c(OC)c1,41.7% (active)
11,O=c1[nH]c(=O)n(C2OC(CO)C(O)C2O)cc1F (stereo not given),57.2% (active)
12,O=[N+]([O-])c1ccc(O)c(/C=N/Nc2ccccn2)c1,37.1% (active)
13,Nc1nc(=O)n(C2CC(O)C(CO)O2)cc1F (stereo not given),40.9% (active)
14,CCOC(=O)c1c(C)n(C)c2ccc(OC)c(NC(=O)c3cccs3)c12,44.5% (active)
15,CCOc1cc(C(N)=O)cc(Br)c1OC,14.2%
16,CC(C)c1ccc(-c2nnn(CCC(=O)O)n2)cc1,37.5% (active)
17,Cn1c(=O)c2c(nc(NCc3ccco3)n2C/C=C/c2ccccc2)n(C)c1=O,39.9% (active)
18,CC(=O)N1c2ccc(S(=O)(=O)NCC3CCC(C(=O)Nc4cccc(C)n4)CC3)cc2CC1C (stereo not given),21.6%
19,Cc1ccc(S(=O)(=O)N2CCN(S(C)(=O)=O)CC2)cc1,6.89%
20,CC12CCC(C(=O)N/N=C/c3ccc(O)cc3O)(OC1=O)C2(C)C (stereo not given),6.4%

row,Compound,inhibition
1,Cc1cc(C)c2nc3nc(C)c(C)cc3c(N)c2c1,48% (active)
2,O=C(CCc1ccccc1)NC(c1cccs1)c1cc(Cl)c2cccnc2c1O (stereo not given),45.9% (active)
3,Cc1cccc[n+]1CC(=O)/C=C1\N(C)c2ccccc2C1(C)C,23.5%
4,OC1c2cc(Br)ccc2N=C2CCCN21 (stereo not given),30.1% (active)
5,Cc1ccc(-c2n[nH]c(=S)n2/N=C/c2ccncc2)cc1,28.7% (active)
6,CCSCCc1nnc(NC(=O)Nc2cccc(C(F)(F)F)c2)s1,28.4% (active)
7,C(C#CCCCCCCCCC[n+]1ccccc1)#CCCCCCCCCC[n+]1ccccc1,73.4% (active)
8,CC1CCN(c2nc3ccc(C(=O)O)cc3s2)CC1,-1.81%
9,COc1ccc(-c2cn[nH]c2-c2ccc(OCc3ccc([N+](=O)[O-])cc3)cc2O)cc1,27.4% (active)
10,CCN(CC)CCC(=O)Nc1cccc2c1C(=O)c1ccccc1C2=O,25.7% (active)
11,CN(c1ncnc(N)c1[N+](=O)[O-])C1CCS(=O)(=O)C1 (stereo not given),34.1% (active)
12,c1cncc(CNc2ncnc3ccc(-c4ccoc4)cc23)c1,47.8% (active)
13,Cc1cccc(CNc2ncnc3ccc(-c4ccoc4)cc23)c1,46% (active)
14,O=C(/C=C/c1ccc(Cl)cc1)NC(=S)Nc1ccc(NC(=O)c2ccco2)cc1,65% (active)
15,N=c1c2c(-c3ccccc3)c(-c3ccccc3)n(Cc3ccco3)c2ncn1CCCn1ccnc1,57.4% (active)
16,CC(=O)N1CCN(c2ccc(Oc3ncnc4sccc34)cc2)CC1,16.9%
17,CN([C@@H](Cc1ccc(OS(=O)(=O)c2cccc3cnccc23)cc1)C(=O)N1CCN(c2ccccc2)CC1)S(=O)(=O)c1cccc2cnccc12,31.2% (active)
18,Fc1ccc(CSc2nnc(-c3ccncc3)o2)cc1,19.3%
19,CC(C)(C)C(=O)NC(=S)NNC(=O)c1sc2ccccc2c1Cl,-6.4%
20,COc1ccc(N/N=C(\C#N)C(=N)SCc2ccccc2)cc1,29.5% (active)
